This note sets out measurements from PubChem BioAssay (Tox21).

Molecules are shown by their SMILES. Inconclusive results are not listed. Unmarked numbers belong to inactive results. Calls of active or inactive are those of the source. Calls follow the shape of the dose curve; as a rule, active = well fitted inhibition curve with a large enough effect in the repeat runs; inconclusive = weak or mixed curves; inactive = flat fitted curve, though single readings scatter.
% is scaled to controls: 0 for no effect and ±100 for the full control effect; potency is read from the fitted curve at half-maximal effect.

A short description of the assay: qHTS assay to identify small molecule HDAC inhibitors (AID 1259364). Also: nearly all actives have a fitted effect of over 45% in size. As to activity change, negative = inhibition: top concentration of the series differs between compounds. The following applies: HCT-116 HDAC-Glo I/II luminescence, 2 h; series mostly up to 92.4 µM; activity change, negative = inhibition: at the top concentration. From the text: U.S. Tox21 Program National Center for Advancing Translational Sciences [NCATS] NIH Chemical Genomics Center [NCGC] U.S. Environmental Protection Agency [EPA] National Institutes of Environmental Health Sciences [NIEHS] National Toxicology Program [NTP] U.S. Food and Drug Administration [FDA] Tox21 Assay Overview: Histone deacetylases (HDACs) are a group of epigenetic enzymes that regulate gene expression by histone deacetylation. HDACs are capable of introducing epigenetic modifications and such aberrations contribute to the onset and progression of several human diseases, thus making HDACs a popular therapeutic target. For identifying endogenous class I/II HDAC inhibitors a homogenous, luminogenic HDAC I/II cell based assay was used to measure the relative activity of class I and II HDACs from cells. Wild type HCT-116 cells were used to screen Tox21 libraries for identifying class I/II HDAC inhibitors.
Tox21 Assay Protocol Summary: HCT-116 cells were dispensed at 1,500 per well in 5uL of culture medium into white solid bottom 1536-well plates (Greiner Bio-One, Monroe, NC) using a Multidrop Combi (Thermo Scientific, Waltham, MA) dispenser. The assay plates were incubated at 37 C and 5% CO2 for an overnight, and then 23nL of compounds dissolved in DMSO and positive control were transferred using a Pintool station (Wako, San Diego, CA). The assay plates were incubated at 37C and 5% CO2 for 2hr. After compound treatment, 4uL of HDAC-Glo reagent (Promega Corporation, Madison, WI) was added to each well of the assay plates using Flying Reagent Dispenser (FRD, Aurora Discovery, San Diego, CA) and incubated the assay plates at room temperature for 30min. The luminescence signal was quantified using a ViewLux plate reader (Perkin Elmer, Shelton, CT).
`CN1CCC[C@@H]1CCO[C@](C)(c1ccccc1)c1ccc(Cl)cc1`: the “activity change, negative = inhibition” value is -6.76% [at 42.5 µM].

`CCOC(=O)c1ccc(C2CCC(NC[C@H](O)COc3ccc(O)c(NS(C)(=O)=O)c3)CC2)cc1` (stereo not given in full): the “activity change, negative = inhibition” value was -0.38%.

On to `CN(C)CCN1CCN(c2cccc(Cl)c2)C1=O`, for which the “activity change, negative = inhibition” value was 2.17% [at 42.5 µM].

As for `Clc1ccnc(Cl)n1`, the “activity change, negative = inhibition” value is 4.86%.

For `CC(CCc1ccccc1)NCC(O)c1ccc(O)c(C(N)=O)c1` (stereo not given), the “activity change, negative = inhibition” value is -1.4%.

On to `C[C@H]1NCc2cc(-c3ccc4c(=O)c(C(=O)O)cn(C5CC5)c4c3OC(F)F)ccc21`, for which the activity change, negative = inhibition is -0.849% [at 19 µM].

For the compound `CC(C)=CCC1=C(O)c2ccccc2C(=O)C1=O`, the “activity change, negative = inhibition” value is -23%.

Turning to `Cc1cc(-c2ccc(N=Nc3cc(S(=O)(=O)O)c4ccccc4c3N)c(C)c2)ccc1N=Nc1cc(S(=O)(=O)O)c2ccccc2c1N`, the “activity change, negative = inhibition” value is -5.42%.

For `C=Cc1ccccc1C=C`, the “activity change, negative = inhibition” value was 0.755% [at 240 µM].

In the case of `CN1CCN2c3ccccc3Cc3ccccc3C2C1` (stereo not given), the “activity change, negative = inhibition” value is 3.24% [at 42.5 µM].

Take `O=[N+]([O-])c1cccc(C(F)(F)F)c1`: the “activity change, negative = inhibition” value is 3.14%.

`O=C(c1ccc(O)c(O)c1)c1ccc(O)cc1O`: the Potency is 24.3 µM (active).

Turning to `O=C1c2ccccc2C(=O)N1SC1CCCCC1`, the Potency result was “inactive”.

As to `Clc1sc(Cl)c(Cl)c1Cl`, the “activity change, negative = inhibition” value is 10.5%.

On to `CCCC(=O)OC(C)(C)Cc1ccccc1`, for which the “activity change, negative = inhibition” value is 3.66%.

In the case of `NC(=O)c1cccc([N+](=O)[O-])c1`, the “activity change, negative = inhibition” value is 6.14%.

Regarding `Cc1cc(C(C)(C)C)cc(C)c1CC1=NCCN1`, the “activity change, negative = inhibition” value is 1.36% [at 42.5 µM].

`COC(C)=O`: the “activity change, negative = inhibition” value was -9.54%.

With `Cc1cc(C(C#N)c2ccc(Cl)cc2)c(Cl)cc1NC(=O)c1cc(I)cc(I)c1O` (stereo not given), the “activity change, negative = inhibition” value is 1.13% [at 42.5 µM].

As to `Cc1cccc2cccnc12`, the “activity change, negative = inhibition” value is 6.08%.

For the compound `COC(=O)c1ccccc1OC`, the “activity change, negative = inhibition” value was 1.92%.

For `CCC(CC)C(C)CCOC(C)=O` (stereo not given), the “activity change, negative = inhibition” value was 0.866%.

For the compound `CC1(C)[C@@H](O)CC[C@]2(C)[C@H]3C(=O)C=C4[C@@H]5C[C@@](C)(C(=O)O)CC[C@]5(C)CC[C@@]4(C)[C@]3(C)CC[C@@H]12`, the “activity change, negative = inhibition” value is -1.67%.

In the case of `S=C([S-])NCCNC(=S)[S-].S=C([S-])NCCNC(=S)[S-].[Mn+2].[Zn+2]`, the “activity change, negative = inhibition” value was -5.95% [at 42.5 µM].

`Cc1cc(C(C)(C)C)c(O)c(C)c1Cn1c(=O)n(Cc2c(C)cc(C(C)(C)C)c(O)c2C)c(=O)n(Cc2c(C)cc(C(C)(C)C)c(O)c2C)c1=O`: the “activity change, negative = inhibition” value is 0.844%.

Consider `O=C(O)Cc1ccc2c(c1)C(=O)c1ccccc1CO2`, for which the “activity change, negative = inhibition” value is -0.31% [at 42.5 µM].

In the case of `CCN(CC)C(=O)c1cc(S(=O)(=O)Cc2ccccc2)c(N2CCC(c3ccccc3)CC2)cc1N(CC)CCN(C)C`, the “activity change, negative = inhibition” value was 0.596% [at 42.5 µM].

For `CCCC[P+](C)(CCCC)CCCC`, the “activity change, negative = inhibition” value was -10.5%.

For `C#C[C@]1(OC(C)=O)CC[C@H]2[C@@H]3CCC4=C/C(=N/O)CC[C@@H]4[C@H]3CC[C@@]21CC`, the “activity change, negative = inhibition” value is 3.41% [at 42.5 µM].

Regarding `Nc1nc(N)nc(-c2cc(Cl)ccc2Cl)n1`, the “activity change, negative = inhibition” value was 0.232% [at 42.5 µM].

For `COC1=C(OC)C(=O)C(CCCCCCCCCCO)=C(C)C1=O`, the “activity change, negative = inhibition” value is 14.2% [at 42.5 µM].

Regarding `CCCCCCCC/C=C\CCCCCCCCN`, the “activity change, negative = inhibition” value was -0.849% [at 42.5 µM].

Take `C=C(CC)C(=O)c1ccc(OCC(=O)O)c(Cl)c1Cl`: the “activity change, negative = inhibition” value was -19% [at 42.5 µM].

Take `COc1cc(/C=C/c2ccccc2)oc(=O)c1`: the Potency is 11.2 µM (active).

Turning to `CCCCCc1ccc(Cl)cc1`, the “activity change, negative = inhibition” value is 11.9%.

On to `CC(N=C(NC#N)Nc1ccncc1)C(C)(C)C` (stereo not given), for which the “activity change, negative = inhibition” value is 2.17% [at 42.5 µM].

As to `CCCCCCC1CCCC(=O)O1` (stereo not given), the “activity change, negative = inhibition” value was -7.87%.

For the compound `CCCCCCCCCCCC(=O)OCC(C)OC(=O)CCCCC(=O)O` (stereo not given), the “activity change, negative = inhibition” value was 0.931% [at 42.5 µM].

Consider `CC(C)Cn1cnc2c(N)nc3ccccc3c21`, for which the activity change, negative = inhibition is -5.48% [at 19 µM].

For the compound `COC(=O)C1=C(C)NC(C)=C(C(=O)OCCN2CCN(C(c3ccccc3)c3ccccc3)CC2)C1c1cccc([N+](=O)[O-])c1` (stereo not given), the “activity change, negative = inhibition” value is -11.2% [at 42.5 µM].
